Experimental data: PubChem BioAssay
Values without a mark were called inactive. The rule behind the calls is not given here.

molecular target: Pantothenate synthetase (Mycobacterium tuberculosis (strain ATCC 25618 / H37Rv)) (UniProt P9WIL5); assay: Coupled enzyme confirmation of inhibitors against recombinant Mtb PanC (AID 375); details: coupled enzyme assay; at 10 µM, active compounds read high;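 note: 0% = full reaction with vehicle and 100% = no enzyme background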
Sequence (P9WIL5 whole entry, looked up): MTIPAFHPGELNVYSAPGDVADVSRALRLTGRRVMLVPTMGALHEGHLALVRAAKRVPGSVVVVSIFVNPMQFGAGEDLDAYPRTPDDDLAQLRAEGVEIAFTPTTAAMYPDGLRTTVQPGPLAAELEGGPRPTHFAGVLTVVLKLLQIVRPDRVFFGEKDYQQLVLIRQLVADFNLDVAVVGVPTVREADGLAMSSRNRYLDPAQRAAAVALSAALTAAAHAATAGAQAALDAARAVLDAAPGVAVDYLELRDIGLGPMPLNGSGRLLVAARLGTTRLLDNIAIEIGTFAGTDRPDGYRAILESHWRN

Q: For `c1ccc(-n2nnnc2OCCOc2nnnn2-c2ccccc2)cc1`, which inhibition is on record?
A: 3%

Q: With `O=C(CSc1nc(-c2ccccc2)cs1)NCc1ccco1` as the compound, how does the inhibition read?
A: 0%

Q: Which inhibition does the source give for `CN(C)S(=O)(=O)c1ccc2c(c1)C(CC(=O)O)OC2=O` (stereo not given) here?
A: 4%

Q: For `COc1ccccc1N1CCN(C(=O)CSc2nc(-c3ccccc3)cc(=O)[nH]2)CC1`, which inhibition is on record?
A: 1%

Q: How did the inhibition turn out when `Cc1cc2oc(=O)cc(CN3CCCCC3)c2cc1C(C)C` was run?
A: 0%

Q: How did the inhibition turn out when `O=C(O)CCn1[nH]c(=O)ccc1=O` was run?
A: 0%

Q: For `CN(CC(O)COCc1cccs1)C1CCCCC1` (stereo not given), which inhibition is on record?
A: 1%

Q: With `Clc1ccc(-c2nnc3sc(-c4ccc(Br)o4)nn23)cc1` as the compound, how does the inhibition read?
A: 0%

Q: `Cn1c(=O)c2c3c(sc2n2c(SCC(=O)c4ccc(Cl)cc4)nnc12)COC(C)(C)C3` was tested. Which inhibition did it give?
A: 0%

Q: Which inhibition does the source give for `O=C1CC(N2CCC(C(=O)N3CCCCC3)CC2)C(=O)N1` (stereo not given) here?
A: 11%

Q: For `CCn1c(SCC(=O)c2ccc(F)cc2)nnc1-c1ccoc1C`, which inhibition is on record?
A: 4%

Q: With `COc1ccc(OC)c(NC(=O)CCN2CCN(c3ccccc3F)CC2)c1` as the compound, how does the inhibition read?
A: 4%

Q: `O=C1CC(c2cccc(Cl)c2)CC(O)=C1C=NCCCO` (stereo not given) was tested. Which inhibition did it give?
A: 9%

Q: For `CC(=O)NC(CCS(C)(=O)=O)C(=O)Nc1cccc(C)c1` (stereo not given), which inhibition is on record?
A: 3%

Q: How did the inhibition turn out when `Oc1ccc(Cl)cc1-c1cc(-c2ccccc2)n[nH]1` was run?
A: 0%

Q: For `CC(C)(C)c1ccc(-c2nnc(SCCC#N)n2C2CCCC2)cc1`, which inhibition is on record?
A: 0%

Q: With `Cc1cccc(-c2cc3nc(C)cc(NCCCN(C)C)n3n2)c1` as the compound, how does the inhibition read?
A: 0%

Q: Which inhibition does the source give for `N#Cc1nc(COc2ccccc2)oc1NCCCn1ccnc1` here?
A: 0%

Q: How did the inhibition turn out when `CC1=C(C(N)=O)C(c2ccccn2)n2nc(SCc3ccccc3)nc2N1` (stereo not given) was run?
A: 0%

Q: For `Cc1cc(N2CCOCC2)nc2ccc(NC(=O)C3CCC(C)CC3)cc12` (stereo not given), which inhibition is on record?
A: 0%

Q: How did the inhibition turn out when `CCc1nn2c(=O)cc(CSc3nc4sc5c(c4c(=O)n3C)CCCC5)nc2s1` was run?
A: 0%

Q: `Cc1ccc2[nH]c(=O)c(-c3noc(-c4ccncc4)n3)cc2c1` was tested. Which inhibition did it give?
A: 2%

Q: How did the inhibition turn out when `COc1ccc(C(=O)Nc2cccc(-c3nc4ncccc4o3)c2C)cc1OC` was run?
A: 2%

Q: Which inhibition does the source give for `COC(=O)CC1SCCNC1=O` (stereo not given) here?
A: 0%

Q: Which inhibition does the source give for `O=C1CSC(c2cn(-c3ccccc3)nc2-c2cccs2)N1CC1CCCO1` (stereo not given) here?
A: 2%

Q: With `O=C(CSc1nnc(SCc2ccc(Cl)cc2)s1)N1CCN(C(=O)c2ccco2)CC1` as the compound, how does the inhibition read?
A: 7%

Q: With `O=P(O)(O)c1ccccc1OCCOCCOc1ccccc1P(=O)(O)O` as the compound, how does the inhibition read?
A: 4%

Q: Which inhibition does the source give for `N#CCCn1cnc2ccccc21` here?
A: 0%

Q: With `COCC(=O)N(Cc1cc2cc(OC)ccc2[nH]c1=O)c1ccccc1` as the compound, how does the inhibition read?
A: 0%

Q: For `CCC(OC(=O)c1cccs1)C(=O)NCc1ccco1` (stereo not given), which inhibition is on record?
A: 0%

Q: With `CC(C)(C)n1cnc2cc(NS(=O)(=O)c3ccc(Br)cc3)ccc21` as the compound, how does the inhibition read?
A: 7%

Q: How did the inhibition turn out when `Cc1cc(NC(c2cccnc2)c2c(C)[nH]c3ccccc23)no1` (stereo not given) was run?
A: 0%

Q: How did the inhibition turn out when `O=C(COC(=O)c1ccc(NS(=O)(=O)c2ccc3c(c2)OCCO3)cc1)NCC1CCCO1` (stereo not given) was run?
A: 2%

Q: How did the inhibition turn out when `COC(=O)c1[nH]c(C)c(/C(O)=C2\C(=O)C(=O)N(CCN3CCOCC3)C2c2cccs2)c1C` (stereo not given) was run?
A: 4%

Q: How did the inhibition turn out when `COc1ccc(C)cc1C(=O)CCC(=O)Nc1ccccc1N1CCOCC1` was run?
A: 2%

Q: How did the inhibition turn out when `COc1cccc(C(=O)Nc2ccc(NC(C)=O)cn2)c1` was run?
A: 0%

Q: With `CCOC(=O)CS(=O)(=O)c1nc(-c2ccccc2)cc(C(F)(F)F)n1` as the compound, how does the inhibition read?
A: 3%

Q: For `O=C1c2ccccc2NC(c2ccco2)N1O` (stereo not given), which inhibition is on record?
A: 5%

Q: `O=C(NCc1ccccn1)c1cc(-n2cnnc2)ccc1Cl` was tested. Which inhibition did it give?
A: 0%

Q: How did the inhibition turn out when `Cc1ccc2cccc(SCC(=O)N3CCOCC3)c2n1` was run?
A: 5%
